Molecules are shown by their SMILES. Screen size: about 300,000 compounds; about 3,200 (1.1%) were called active. For the sample, actives were picked, then their nearest neighbours and some compounds at random. A number with no mark means an inactive call. Rule as the data show it: active = inhibition above about 75%; inconclusive = no clear call, values can overlap the other calls; inactive = below that; tested in HMLE shEcad cells.

The assay in a line: growth suppression of cancer stem-like cells – cell-based, luminescence, primary screen (AID 2717). The settings on record: cancer stem cell-like cells viability, at 7.5 µM, stronger effect = higher value.
Broadly, the inhibition is the change of the read-out against control, counted positive when it falls. `O=C(COC(=O)c1cccnc1Cl)Nc1ccc(S(=O)(=O)N2CCOCC2)cc1`: the inhibition is 1.63%.
In the case of `Nc1nonc1-n1nnc(C(=O)N/N=C/c2ccccc2O)c1CN1CCCC1` it was 62%.
Under `CCOC(=O)[C@H]1[C@H]2COc3ccc(Cl)cc3[C@@H]2N2C(=O)c3cc(C)ccc3NC(=O)[C@@]12C` stands -10.6%.
In the case of `C/C(=N\NC(=S)NC(C)C)c1ccc(C(C)(C)C)cc1`, the inhibition was 77.5% (active).
Under `Cn1nnnc1SCC(=O)Nc1cccc(S(=O)(=O)N2CCCCC2)c1` stands 1.58%; under `CCC(CO)Oc1cc(NC(=O)c2cccc3ccccc23)c2ncn(C(C)C)c2c1` (stereo not drawn), 4.9%.
Under `COc1ccc(/C=C/C(=O)Nc2ccc(C)cc2)cc1S(=O)(=O)N1CCOCC1` stands -2.38%; under `Cc1csc(NC(=S)Nc2cccc(Cl)c2)n1`, 78.6% (active).
Under `Cc1ccc(C(=O)O)cc1NC(=O)c1ccc(Cn2nc(C)c(Cl)c2C)o1` stands -28.7%.
For the molecule `CSc1ncccc1C(=O)Nc1cccc(S(=O)(=O)N2CCOCC2)c1`, the inhibition is -12.8%.
On to `COc1cccc(/C=N/Nc2ncc(C(F)(F)F)cc2Cl)c1O`, for which the inhibition was 102% (active).
For `COc1ccccc1C1=CC(=O)CCC1`, the inhibition was -22.3%.
In the case of `Cc1noc(C)c1S(=O)(=O)N(C)C[C@H]1Oc2ccc(NC(=O)C3CCCCC3)cc2C(=O)N([C@H](C)CO)C[C@@H]1C` it was -25.9%.
Under `CN(CC(=O)Nc1ccc(Cl)cc1)C(=O)c1ccc(COc2ccccc2)cc1` stands 22.8%; under `COc1ccc(S(=O)(=O)N(C)C[C@H]2Oc3ccc(NS(=O)(=O)c4cccs4)cc3CC(=O)N([C@H](C)CO)C[C@H]2C)cc1`, -7.45%; under `Cc1cc(-c2n[nH]c(=S)n2/N=C/C(Br)=C/c2ccccc2)n[nH]1`, 82.9% (active).
In the case of `C[C@H]1COC(=O)[C@H](CC(=O)OC(C)(C)C)C/C=C\C[C@@H](CC(=O)N[C@H](CO)Cc2ccccc2)C(=O)N1` it was -29.3%.
On to `Oc1ccc(Br)cc1/C=N/Nc1ccccn1`, for which the inhibition is 101% (active).
Under `Cc1cccc(NC(=O)c2ccc(COc3ccccc3[N+](=O)[O-])o2)n1` stands 54.5%; under `COc1ccccc1-c1sc2ccccc2c1-c1ccc(C(C)=O)cc1`, 29.6%; under `O=C(O)c1ccc(Cn2c(=S)[nH]c3cc(Cl)ccc3c2=O)cc1`, -3.92%.
With `Cc1ccc(-c2nc(C#N)c(NCCCn3ccnc3)o2)cc1`, the inhibition is -10.2%.
Take `CCC1(CC)Cc2ccccc2-c2nc3ccccc3c(=O)n21`: the inhibition is 1.88%.
In the case of `COc1ccc(/C=C/C(=O)Nc2cccnc2)cc1OC` it was 4.4%; in that of `CCCc1cc(=O)[nH]c(SCC(=O)OCc2ccccc2)n1`, 4.11%; in that of `COc1cc([N+](=O)[O-])ccc1NC(=O)COC(=O)CCOc1ccc(C)cc1`, 18.1%.
On to `O=C1c2ccccc2NC(c2ccc(-c3cccc(Cl)c3)o2)N1O` (stereo not drawn), for which the inhibition is 85.5% (active).
With `CN1CCN(C2Cc3ccc(Cl)cc3Sc3ccc(F)cc32)CC1` (stereo not drawn), the inhibition was 101% (active).
Under `CCN(C[C@H]1N[C@@](CC)(C(=O)OC)[C@H]2C(=O)N(C)C(=O)[C@@H]12)C(=O)Nc1ccc(F)cc1` stands -20.7%; under `CCC(CC)C(=O)N1CCN(c2cccc(C)c2C)CC1`, -11.5%.
Under `CNC(=S)N/N=C/c1cn(Cc2ccc(C)cc2)c2ccccc12` stands 109% (active); under `C=CC[C@@H](CC(=O)N[C@@H](CO)Cc1ccccc1)C(=O)N[C@H](COC(=O)[C@H](CC=C)CC(=O)OC(C)(C)C)Cc1ccccc1`, -16.7%; under `COc1ccc(-c2c(C#Cc3ccsc3)c3cc(-c4ccc(CN5CCOCC5)cc4)ccc3n2C)cc1`, 31.2%.
With `O=C(COc1ccc(F)cc1Br)NCC1COc2ccccc2O1` (stereo not drawn), the inhibition was 6.88%.
`O=C(CN1C(=O)c2ccc([N+](=O)[O-])cc2C1=O)Nc1nnc(C2CC2)s1`: the inhibition is -20.4%.
Under `COc1ccc(N(CCC(=O)NCCc2ccccc2)S(=O)(=O)c2ccc(C)cc2C)cc1` stands 0.378%; under `CC(NC(=O)COC(=O)c1ccc2ccccc2n1)c1ccccc1` (stereo not drawn), 2.66%; under `Cn1c(N)c(C(=O)COC(=O)c2cccc(S(=O)(=O)N3CCOCC3)c2)c(=O)n(C)c1=O`, 8.64%.
Under `CC1(C)CC[C@@]2(C(=O)O)C(C1)C1=CCC3[C@@]4(C)CC[C@H](O)C(C)(C)C4CC[C@@]3(C)[C@]1(C)C[C@H]2O` (stereo partly drawn) stands 87.8% (active); under `Cc1ccc2nc(-c3cccnc3)c(NC3CCCC3)n2c1`, -4.39%; under `COc1ccc(-c2oc(/N=C/N3CCCC3)c(C#N)c2-c2ccc(OC)cc2)cc1`, -4.12%.
Turning to `NC(=O)CC(NC(=O)Cc1cccc2ccccc12)c1ccc(NCc2cc(F)ccc2F)c([N+](=O)[O-])c1` (stereo not drawn), the inhibition was 4.74%.
As to `CC(C)=CCc1c(O)c(CC=C(C)C)c2occ(-c3ccc(O)cc3)c(=O)c2c1O`, the inhibition is 100% (active).
Under `Clc1ccc(CN2CCN(/N=C/c3cccnc3)CC2)cc1` stands 3.75%; under `O=C(NNC(=O)c1ccc(Cl)cc1Cl)c1cccs1`, 5.32%.
Under `O=C(Oc1ccc(-c2nc(-c3ccccn3)no2)cc1)c1ccccc1` stands 129% (active).
With `COc1ccc(S(=O)(=O)N2CCN(c3cnccn3)CC2)cc1`, the inhibition was 7%.
Regarding `FC(F)(F)c1cccc(NC(=S)Nc2cccc(Cl)c2)c1`, the inhibition was 52.9%.
Under `CCCCCCCCCCOC(=O)Cn1c(COc2ccc(C)cc2)[n+](C)c2ccccc21` stands 124% (active); under `Cc1ccnc(SCC(=O)Nc2cccc(S(=O)(=O)N3CCOCC3)c2)n1`, -13%; under `COc1cc2nc(Cl)nc(NCCO)c2cc1OC`, -15.1%.
Under `Cc1cccc(N(CC(=O)N=Nc2c(O)[nH]c3ccccc23)S(C)(=O)=O)c1C` stands -17.4%; under `CC(Sc1ccccc1F)C(=O)Nc1cccc(S(=O)(=O)N2CCOCC2)c1` (stereo not drawn), -6.48%; under `CCN(C(=O)CSc1nnnn1-c1ccc(OC)cc1)C1CCS(=O)(=O)C1` (stereo not drawn), -11.6%.
With `CCSc1ncc(Cl)c(C(=O)Nc2cc(C)ccc2C)n1`, the inhibition is -7.15%.
Under `Cn1nnnc1SCC(=O)Nc1sccc1C(N)=O` stands -11.4%.
For the molecule `Cc1cccc(OCC(=O)NCC(=O)N/N=C/c2ccc(N(C)C)cc2)c1`, the inhibition is 4.13%.
As to `Clc1cccc(N=C2NN=C(c3ccc4c(c3)OCCO4)CS2)c1`, the inhibition is 17.2%.
Under `COc1ccc(-c2n[nH]c(C)c2-c2ccccc2OC)c(O)c1` stands 2.11%.
Consider `COc1ccc(-n2nnnc2-c2nc3ccccc3s2)cc1`, for which the inhibition was 10.3%.
In the case of `COc1cc2cc(C(=O)N/N=C/c3cccc(OC)c3OC)[nH]c2cc1OC` it was 8.69%; in that of `COC(=O)CSc1ncnc2c1cnn2-c1ccc(C)cc1C`, 8.04%; in that of `COc1cccc(/C=N/NC(=O)c2[nH]nc3c2CCc2ccccc2-3)c1O`, 111% (active).
Under `NS(=O)(=O)c1cccc(NC(=O)COC(=O)c2cc([N+](=O)[O-])ccc2N2CCCC2)c1` stands 8.24%.
Regarding `Cc1ccc2c(c1)c1ncn(Cc3ccc(F)cc3)c(=O)c1n2C`, the inhibition is 21.8%.
Take `CC(C)=N/N=C1/NC(=O)C(Cc2ccccc2)S1` (stereo not drawn): the inhibition is -16.9%.
Consider `C=CCC[C@@H](Cc1ccc(F)cc1)C(=O)OC[C@@H](C)NC(=O)[C@H](CC=C)CC(=O)N(CCO)Cc1ccccc1`, for which the inhibition is -1.95%.
As for `CC(=O)Nc1ccc(C(=O)NNC(=O)CCCCC(=O)NNC(=O)c2ccc(NC(C)=O)cc2)cc1`, the inhibition was 0.726%.
In the case of `COc1cc(/C=C2\Oc3ccc(C#Cc4ccc(O)cc4)cc3C2=O)cc(OC)c1` it was 115% (active); in that of `CC(OC(=O)/C=C/c1ccccc1)C(=O)Nc1ccc(C(N)=O)cc1` (stereo not drawn), -9.55%; in that of `CCN1CCN(CCNC(=O)c2ccc(/C=C3/Sc4ccccc4N(Cc4cccc(C)c4)C3=O)cc2)CC1`, 102% (active).
For `COc1ccc(OC)c(/C=C/C(=O)c2ccc3c(c2)OCO3)c1`, the inhibition was 23.6%.
Take `O=C(CCCO)N/N=C/c1cc(Br)ccc1O`: the inhibition was -5.24%.
In the case of `CCc1cc(C(=O)Nc2nnc(C3CC3)s2)sc1C` it was -10.9%; in that of `COC(=O)c1c(NC(=O)COc2ccc(Cl)cc2Cl)sc2c1CC(C)(C)NC2(C)C`, 103% (active); in that of `Cc1ccc(-c2csc(NC3OC(=O)c4ccccc43)n2)cc1` (stereo not drawn), -24.8%.
Under `CCNC(=S)N1CCN(S(=O)(=O)c2ccc(Cl)s2)CC1` stands -8.45%; under `CCCCC(=O)Nc1nc(C)c(-c2csc(Nc3ccc(Cl)cc3)n2)s1`, 63.1%; under `CC(C)CN(Cc1c(O)ccc2c(=O)c(-c3ccccc3)coc12)CC(C)C`, -0.974%.
Take `COc1ccc2sc(-c3ccccc3OC)c(-c3ccc(OCCN4CCCC4)cc3)c2c1`: the inhibition is 105% (active).
Under `COc1cccc(NC(=O)CN2CCN(c3nc(-c4cccc(OC)c4)cs3)CC2)c1` stands 2.49%; under `O=C(COC(=O)c1n[nH]c2ccccc12)Nc1ccccc1Br`, -14%; under `COc1ccc(C(=O)C(C)OC(=O)c2cccc(S(=O)(=O)Nc3c(C)n(C)n(-c4ccccc4)c3=O)c2)cc1` (stereo not drawn), -12.3%.
In the case of `Cc1oc2c(F)c(F)c(F)c(F)c2c1S(=O)(=O)Nc1cccc(C(F)(F)F)c1` it was 97.3% (active).
Consider `Cc1cccc(NC(=O)c2nc[nH]c2C(=O)NCC(=O)OCc2ccccc2)c1`, for which the inhibition is -0.27%.
Under `O=[N+]([O-])c1c(NCCO)cc(Sc2nc3ccccc3s2)c2nonc12` stands 78.7% (active); under `CN1C(=O)/C(=C/c2ccc(C(=O)NC3CCCC3)cc2)Oc2ccccc21`, 2.95%.
`NCCN1CCN2C(=O)CN(C(=O)c3ccccc3)CC12` (stereo not drawn): the inhibition was -9.2%.
On to `CCN1CCN(CCNC(=O)c2ccc3c(c2)NC(=O)/C(=C\c2ccc(OC)c(OC)c2)S3)CC1`, for which the inhibition was 12.1%.
On to `CC(C)Cn1c(SCC(=O)Nc2ccc(Cl)cc2F)nc(O)cc1=O`, for which the inhibition was -7.16%.
In the case of `O=C(NCCc1ccco1)c1ccc(OCc2cn3ccccc3n2)cc1` it was -8.4%; in that of `COc1ccc(/C=C/c2nnc(NC(=O)C(C)C)s2)cc1`, -1.02%.
Under `Cc1ccc(CNC(=O)CC(NC(=O)c2ccccc2)c2ccccc2)cc1` (stereo not drawn) stands -10.4%; under `O=C(/C=C/c1ccc(Cl)c([N+](=O)[O-])c1)c1ccc(O)cc1`, 80.8% (active).
In the case of `Cc1ccc(NC(=O)C(C)Sc2nnc(C3CC3)n2C2CC2)cc1S(=O)(=O)N1CCOCC1` (stereo not drawn) it was -10.2%; in that of `Cc1ccc(C(=O)Nc2ccc3c(c2)OCCO3)cc1S(=O)(=O)N1CCOCC1`, -3.87%; in that of `CC(=O)c1ccc(OCCN2CCOCC2)cc1`, -15.6%.
On to `CSc1ccc(/C=N\NC(=O)COc2ccc(Cl)cc2Br)cc1`, for which the inhibition is -0.83%.

The record behind these values is PubChem BioAssay AID2717 (Broad Institute, 2010).
